Measured values from PubChem BioAssay.
Calls of active or inactive are those of the source. Unless noted, how the calls were made is not given here.

Columns and labels:
[1] = test system: Wnt5a (protein binding on small-molecule microarray); experiment: Wnt5a binders on small-molecule microarray, primary screen, biophysical, 635/667 nm fluorescence (AID 1142); conditions: 635 nm fluorescence, higher = more signal;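 further: fluorescence read at 667 nm with signal to noise per printed feature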
[2] = cell viability in Huh7 cells, primary screen, cytotoxicity control for HCV replication inhibitor project, CellTiter-Glo luminescence, basal, 48 h (AID 1143); conditions: Huh7 HCV replicon, higher = more signal, called active from +8 up or from −8 down;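 further: Huh7 hepatoma cells carrying a hepatitis C replication reporter with no stimulus; test concentration not given here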
[3] = P. aeruginosa biofilm formation inhibitors, primary screen, PAO1 strain, BacTiter-Glo luminescence, LB-PBS (AID 1144); conditions: 12 h, higher = more signal
[4] = CREB reporter modulators without forskolin, primary screen, cell-based, PC12, CRE-LacZ reporter, unstimulated (AID 1145); conditions: no forskolin, luminescence, 4.5 h, higher = more signal, called active from +8 up or from −8 down
[5] = CREB reporter modulators under forskolin, primary screen, cell-based, PC12, CRE-LacZ reporter, forskolin-stimulated (AID 1146); conditions: luminescence, 4.5 h, higher = more signal, called active from +8 up or from −8 down;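 further: PC12 cells with 6xCRE LacZ reporter stimulated by forskolin 10 µM; beta-galactosidase reporter signal reflecting CREB driven transcription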
[6] = molecular target: Streptavidin (Streptomyces avidinii) (UniProt P22629); experiment: streptavidin binders on small-molecule microarray, primary screen, artefact control for SMM compound annotation, biophysical, 635/667 nm fluorescence (AID 1147); conditions: streptavidin binding, higher = more signal;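 further: signal reflects streptavidin binding to arrayed compounds as a control protein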
Streptavidin (Streptomyces avidinii), sequence (P22629 whole entry, looked up): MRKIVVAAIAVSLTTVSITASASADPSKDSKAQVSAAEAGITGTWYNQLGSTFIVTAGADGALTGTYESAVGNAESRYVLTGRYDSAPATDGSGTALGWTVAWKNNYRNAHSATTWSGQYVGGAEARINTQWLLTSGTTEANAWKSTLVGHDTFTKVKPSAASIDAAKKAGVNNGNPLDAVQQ

[7] = small-molecule binders of probe aInhba, primary screen, biochemical, small-molecule microarray, 635/667 nm fluorescence (AID 1148); conditions: higher = more signal;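 further: score merges 667nm spot fluorescence with signal-to-noise for antibody binding to printed compounds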
Torsin-1A (Homo sapiens) [8] = molecular target: Torsin-1A (Homo sapiens) (UniProt O14656); experiment: torsin A binders from cell lysate, primary screen, small-molecule microarray, wild-type, 635/667 nm (AID 1149); conditions: COS7 hTOR1A-WT lysate, 635 nm fluorescence, higher = more signal
Torsin-1A (Homo sapiens), sequence (O14656 whole entry, looked up): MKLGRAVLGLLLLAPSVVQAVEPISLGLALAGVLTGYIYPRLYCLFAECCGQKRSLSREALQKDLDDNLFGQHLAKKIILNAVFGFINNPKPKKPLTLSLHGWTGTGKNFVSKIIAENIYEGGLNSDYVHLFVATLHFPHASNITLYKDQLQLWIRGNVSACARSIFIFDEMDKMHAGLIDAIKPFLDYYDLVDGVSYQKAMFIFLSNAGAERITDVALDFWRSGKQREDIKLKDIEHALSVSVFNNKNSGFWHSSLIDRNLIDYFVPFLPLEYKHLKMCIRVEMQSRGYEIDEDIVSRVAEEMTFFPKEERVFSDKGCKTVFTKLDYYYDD

Torsin-1A (Homo sapiens) [9] = molecular target: Torsin-1A (Homo sapiens) (UniProt O14656); experiment: small-molecule binders of mutant TOR1A in lysate, primary screen, cell lysate, small-molecule microarray, COS7 lysate, 635/667 nm fluorescence (AID 1150); conditions: COS7 hTOR1A mutant lysate, 635 nm fluorescence, higher = more signal;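 further: score pools 667 nm emission and signal to noise measuring lysate protein binding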
[10] = test system: Sonic hedgehog protein (Shh); experiment: small-molecule binders of Shh protein, primary screen, biochemical, small-molecule microarray, 635/667 nm fluorescence (AID 1151); conditions: small-molecule microarray binding, 635 nm fluorescence; higher = more signal;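 further: Shh protein binding to compounds spotted on small-molecule microarray slides; score combines spot fluorescence intensity with signal-to-noise across triplicate slides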

SMILES | composite z-score [1] | z-score [2] | z-score [3] | z-score [4] | z-score [5] | composite z-score [6] | composite z-score [7] | composite z-score (Torsin-1A (Homo sapiens) [8]) | composite z-score (Torsin-1A (Homo sapiens) [9]) | composite z-score [10]
Cc1cc2c(nc1C)CCCN2CC(C)ON=C1[C@H]2CCn3c(=O)n(-c4ccccc4)c(=O)n3[C@H]2[C@H](O)[C@@H]2O[C@H]12 (stereo not given in full) | 0.337 | 0.357 (inactive) | -0.258 (inactive) | 0.415 (inactive) | 0.533 (inactive) | 0.196 | 0.0301 | -0.0339 | 0.246 | 1.03
CCOC(=O)C1=CCC(c2cc3ccccc3[nH]2)NC1 (stereo not given) | 0.109 | -2.83 (inactive) | 0.756 (inactive) | 0.369 (inactive) | 0.464 (inactive) | 0.338 | 0.029 | 0.661 | 0.449 | -0.402
Cc1ccc(C2CC=C(C(=O)O)CN2S(=O)(=O)c2ccc(C)cc2)cc1 (stereo not given) | 0.212 | 0.0273 (inactive) | -0.119 (inactive) | -0.378 (inactive) | 0.707 (inactive) | 0.169 | -0.024 | 0.427 | 0.426 | -0.065
CCc1cc2c(nc1CC)CCN(CCC(C)=NOC[C@@H](O)[C@H]1O[C@@H]3OC(C)(C)O[C@@H]3[C@H]1O)C2 | 0.146 | 0.731 (inactive) | -0.319 (inactive) | 0.006 (inactive) | 0.347 (inactive) | 0.18 | -0.0216 | 0.3 | 0.101 | 0.528
CCOC(=O)[C@H](Cc1ccccc1)NC(=O)CCC1CC(OC(=O)NCc2ccc3c(c2)OCO3)CC2(CCCC(COC(=O)NCC3CCCCC3)O2)O1 (stereo not given in full) | 0.0472 | -0.734 (inactive) | -0.0126 (inactive) | -0.613 (inactive) | -0.177 (inactive) | 0.592 | -0.0289 | -0.407 | 0.538 | 1.36
CCOC(=O)C[C@H]1[C@H](OC(=O)c2ccc(C(=O)c3ccccc3)cc2)[C@@H](NC(=O)c2ccc(-c3ccccc3)cc2)c2cc(OCCCO)ccc2N1C(=O)c1ccc2ccccc2n1 | 0.599 | -0.0434 (inactive) | -1.22 (inactive) | -0.738 (inactive) | -0.286 (inactive) | 1.44 | -0.102 | 0.274 | 0.408 | 1.11
CCN1C(=O)[C@H]2[C@H]3[C@H](O)[C@H](O)CC(=NOC[C@@H](C)[C@H](OCc4ccccc4)C(C)C)[C@@H]3CC[C@H]2C1=O | 0.0339 | -0.994 (inactive) | 0.683 (inactive) | 0.513 (inactive) | 0.435 (inactive) | 0.251 | -0.0458 | 0.221 | 1.05 | 0.119
CC(CCC(=O)OC[C@H]1O[C@H](C#Cc2ccccc2)C=C[C@@H]1Oc1ccc(C)cc1)=NO[C@@H](C)c1cn([C@H](CO)Cc2ccccc2)nn1 | 0.204 | -2.82 (inactive) | -1.07 (inactive) | 1.07 (inactive) | 0.0061 (inactive) | 0.258 | -0.003 | -0.323 | -0.146 | 0.316
CC(=O)C[C@H](O)[C@@H](NC(=O)OC(C)(C)C)C(C)C | -0.388 | -2.64 (inactive) | -1.13 (inactive) | 0.288 (inactive) | 1.01 (inactive) | -0.3 | -0.0963 | -1.05 | -0.657 | 0.347
CCN1C(=O)[C@H]2[C@H]3[C@H](O)[C@H](O)CC(=NO[C@@H]4O[C@H](CO)[C@@H](O)[C@H](O)[C@H]4O)[C@@H]3CC[C@H]2C1=O | -0.215 | 0.499 (inactive) | 0.00567 (inactive) | -0.925 (inactive) | -0.951 (inactive) | -0.933 | -0.249 | 1.47 | -0.213 | 0.365
CC(C)=C1C(=O)C(c2ccccc2)=C2CN3C(=O)N(CCc4ccccc4)C(=O)[C@]3(Cc3ccc(F)cc3)[C@H]21 | -0.506 | -0.934 (inactive) | -0.00959 (inactive) | 0.576 (inactive) | 1.73 (inactive) | 0.0452 | 0.205 | -2.38 | -1.7 | -1.74
O=C1C[C@]2(c3ccc([N+](=O)[O-])cc3)C(=O)N(CCN3CCOCC3)c3cc(CO)ccc3[C@H]2N1CC12CC3CC(CC(C3)C1)C2 | -0.433 | -1.04 (inactive) | -0.954 (inactive) | 0.324 (inactive) | 0.247 (inactive) | -0.0783 | -0.122 | -0.967 | -0.862 | -0.509
c1ccc(C2NCCc3c2[nH]c2ccccc32)cc1 (stereo not given) | -0.18 | -0.92 (inactive) | -0.0191 (inactive) | -0.253 (inactive) | -1.11 (inactive) | -0.26 | -0.101 | 0.586 | 0.462 | -0.12
CC(C)C[C@@H]1NC(=O)[C@H]2C[C@@H](C(=O)NCCCCCCN(C)C)[C@@H](c3cccc(OCCO)c3)N2C1=O | 0.726 | 0.069 (inactive) | -0.402 (inactive) | 0.0124 (inactive) | -0.995 (inactive) | -0.305 | -0.0317 | 1.22 | 1.32 | 2.13
COc1ccc(O[C@H]2C=C[C@@H](c3ccccc3)O[C@@H]2CON=C[C@@H](C)[C@H](OCc2ccccc2)C(C)C)cc1 | -0.426 | -0.149 (inactive) | 0.531 (inactive) | -0.971 (inactive) | 0.367 (inactive) | -0.567 | -0.21 | -1.53 | -0.91 | -0.071
CC(CCN1CCc2nc(-c3ccccc3)c(-c3ccccc3)cc2C1)=NO[C@@H](C)c1cn([C@H](CO)Cc2ccccc2)nn1 | -0.107 | -0.802 (inactive) | -0.414 (inactive) | 0.573 (inactive) | -0.795 (inactive) | 0.52 | 0.0131 | 1.62 | 0.482 | 1.25
COc1ccc([Si](C)(C)[C@H]2[C@H](CC(=O)N3CCC[C@H]3CO)O[C@@]3(C(=O)N(Cc4cccc(N5C(=O)COc6ccccc65)c4)c4ccccc43)[C@@H]2C)cc1 | 0.156 | -2.16 (inactive) | -0.201 (inactive) | 7.18 (inactive) | -1.22 (inactive) | 0.0527 | -0.157 | 0.419 | 0.889 | 1.92
COCCOC(=O)N1C(=O)[C@@]2(c3cc(C#Cc4ccc(OC)cc4)ccc31)[C@H](C(=O)N1CCN(c3ncccn3)CC1)[C@H]1C(=O)O[C@H](c3ccccc3)[C@H](c3ccccc3)N1[C@@H]2c1ccc(OCCO)cc1 | 0.044 | -0.151 (inactive) | -0.118 (inactive) | -0.606 (inactive) | -0.242 (inactive) | 0.531 | 0.397 | -0.0983 | 0.33 | 1
CCCNC(=O)[C@@H]1c2ccccc2C(=O)N(Cc2ccccc2Cl)[C@H]1c1ccc(CO)cc1 | 0.4 | -1.44 (inactive) | 0.378 (inactive) | -0.412 (inactive) | -0.366 (inactive) | 0.802 | 0.264 | 0.174 | 0.461 | 1.9
CCOC(=O)CCN1C(=O)[C@H]2[C@H]3[C@H](O)C=CC(=O)[C@@H]3CC[C@H]2C1=O | -0.244 | 0.507 (inactive) | -0.281 (inactive) | -0.115 (inactive) | -0.297 (inactive) | 0.225 | 0.0104 | 0.327 | -0.364 | 0.425
O=C1[C@H]2[C@H]3[C@H](O)[C@H](O)CC(=NO[C@@H]4O[C@H](CO)[C@@H](O)[C@H](O)[C@H]4O)[C@H]3CC[C@H]2C(=O)N1C1CCCCC1 | -0.0314 | 0.582 (inactive) | 0.423 (inactive) | -0.0175 (inactive) | 0.234 (inactive) | -0.534 | -0.0313 | 1.03 | 0.843 | 0.61
COC(=O)[C@H](C)NC(=O)CCC1CC(OC(=O)NCc2cccc3ccccc23)CC2(CCCC(COC(=O)NCC3CCCCC3)O2)O1 (stereo not given in full) | 0.835 | -0.426 (inactive) | -0.803 (inactive) | 0.91 (inactive) | 1.76 (inactive) | 0.688 | 0.0543 | 1.02 | 1.05 | 1.43
CC(C)CON=C1C[C@@H](O)[C@@H](O)[C@@H]2[C@@H]3C(=O)N(Cc4ccccc4)C(=O)[C@@H]3CC[C@@H]12 | 0.0819 | 0.674 (inactive) | 0.579 (inactive) | -0.203 (inactive) | 0.462 (inactive) | -0.354 | -0.071 | 0.407 | 0.16 | 0.305
COC(=O)[C@H](C)NC(=O)[C@@H](C)CO | 0.174 | -0.76 (inactive) | 0.06 (inactive) | -0.432 (inactive) | 0.17 (inactive) | 0.733 | -0.0313 | 0.927 | 0.461 | 0.575
CO[C@H]1O[C@H](CO)[C@@H](OC(=O)Nc2ccc(C#N)cc2)[C@H](OC(=O)c2cc3ccccc3[nH]2)[C@H]1OC(=O)c1cc2ccccc2[nH]1 | 0.436 | -3.88 (inactive) | -2.05 (inactive) | 0.484 (inactive) | -1.03 (inactive) | 0.779 | -0.0011 | 0.91 | 1.36 | 0.746
N#Cc1ccc(NN2C(C(O)c3cccc4ccccc34)C=CC3C(=O)N(c4ccccc4)C(=O)C32)cc1 (stereo not given) | 0.305 | 0.128 (inactive) | -0.811 (inactive) | -0.708 (inactive) | -0.302 (inactive) | 1.75 | 0.49 | 0.612 | 0.358 | -0.335
CCN1C(=O)[C@H]2[C@H]3[C@H](O)[C@H](O)CC(=NOCC=C(C)CCC=C(C)C)[C@H]3CC[C@H]2C1=O | 0.249 | -0.327 (inactive) | -0.805 (inactive) | -0.0223 (inactive) | -0.323 (inactive) | -0.298 | -0.0471 | 0.896 | 0.43 | 1.77
COC(=O)[C@@]1(Cc2ccc(OC)cc2)[C@H]2c3cc(C(=O)N4CCCC4)n(Cc4cc(F)c(F)c(F)c4)c3C[C@H]2CN1C(=O)c1ccccc1 | 2.29 | -3.23 (inactive) | 0.112 (inactive) | 0.0041 (inactive) | 0.589 (inactive) | 2.6 | 1.87 | 0.188 | 0.538 | -0.241
C=C(/C(=C/C[C@H](OC(C)=O)c1ccc(OCCO)cc1)c1cnc2ccccc2c1)C(C)C | 0.826 | -2.51 (inactive) | -1.37 (inactive) | 2.06 (inactive) | -0.586 (inactive) | 0.868 | -0.108 | 0.55 | 1 | 2.21
